Data reported in publication PMC4336329 (PLoS ONE, 2015).
Among all 310,000 compounds or so, about 14,000 (4.5%) showed an effect of 50% or more. The effect is printed as a negative number. Many of the other results were omitted from the sample, so strong results are more common in it than they were.

molecular target: human ether-à-go-go-related gene (hERG) potassium channel (human, UniProt Q12809); experiment: primary screen, population patch clamp on CHO cells stably expressing hERG; higher = less effect of the substance
Sequence (Q12809 whole entry, looked up): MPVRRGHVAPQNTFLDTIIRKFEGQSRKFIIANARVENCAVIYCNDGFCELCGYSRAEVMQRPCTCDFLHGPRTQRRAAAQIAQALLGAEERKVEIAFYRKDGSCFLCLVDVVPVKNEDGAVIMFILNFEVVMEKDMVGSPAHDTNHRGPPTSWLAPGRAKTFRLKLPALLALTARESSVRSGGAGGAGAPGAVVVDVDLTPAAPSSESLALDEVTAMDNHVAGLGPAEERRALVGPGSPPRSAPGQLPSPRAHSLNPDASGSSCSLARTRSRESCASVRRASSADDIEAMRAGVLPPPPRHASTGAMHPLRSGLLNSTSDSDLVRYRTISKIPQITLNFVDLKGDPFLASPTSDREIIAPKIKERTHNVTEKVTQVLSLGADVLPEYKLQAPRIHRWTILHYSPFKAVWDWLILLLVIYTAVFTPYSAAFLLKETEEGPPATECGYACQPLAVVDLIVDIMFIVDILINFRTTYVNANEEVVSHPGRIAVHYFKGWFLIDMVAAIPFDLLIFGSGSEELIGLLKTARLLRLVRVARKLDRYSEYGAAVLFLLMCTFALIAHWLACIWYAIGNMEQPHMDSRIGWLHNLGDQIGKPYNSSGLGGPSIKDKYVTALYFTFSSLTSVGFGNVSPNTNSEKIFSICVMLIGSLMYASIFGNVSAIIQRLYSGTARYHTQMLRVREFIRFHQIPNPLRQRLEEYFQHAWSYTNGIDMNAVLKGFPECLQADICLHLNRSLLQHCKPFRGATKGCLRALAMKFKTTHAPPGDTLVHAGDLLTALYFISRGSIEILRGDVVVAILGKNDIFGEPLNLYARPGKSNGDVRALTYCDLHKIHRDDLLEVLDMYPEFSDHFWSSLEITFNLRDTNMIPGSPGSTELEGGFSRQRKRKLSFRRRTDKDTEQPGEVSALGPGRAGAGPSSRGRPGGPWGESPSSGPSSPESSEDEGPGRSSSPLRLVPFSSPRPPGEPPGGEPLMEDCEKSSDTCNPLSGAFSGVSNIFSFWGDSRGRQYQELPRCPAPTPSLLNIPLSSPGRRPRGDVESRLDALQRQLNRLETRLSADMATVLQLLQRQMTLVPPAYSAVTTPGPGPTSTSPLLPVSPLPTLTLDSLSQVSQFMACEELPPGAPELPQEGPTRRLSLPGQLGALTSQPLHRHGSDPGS
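Further: peak tail current of the secondary pulse compared with the same well before compound.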

| Compound | hERG current change (%, negative = inhibition) at 10uM [%] |
| --- | --- |
| CCn1c(Cc2ccccc2)nnc1SCC(=O)Nc1ccc(N2CCOCC2)c(Cl)c1 | -5.94 |
| C=CCc1ccc(OCCOCCOc2cccc3cccnc23)c(OC)c1 | -29.3 |
| COC(=O)c1sccc1NC(=O)c1c(F)c(F)c(F)c(F)c1F | 27 |
| O=C(COC(=O)c1cc(-c2ccco2)nc2ccccc12)NCc1ccccc1 | -11.3 |
| CCCCC(=O)Nc1ccc(NC(=O)c2ccco2)cn1 | 10.1 |
| CCN1CCN(c2cc(C)c3cc(NC(=S)N4CCCCC4)ccc3n2)CC1 | -50.1 |
| CN1CCN(C(=O)c2cc3ccccc3oc2=O)CC1 | 6.08 |
| CCOc1ccc2nc(NCCNC(=O)CC)c(C#N)cc2c1 | -12 |
| CSc1nccc(Oc2cncc(Cl)c2)n1 | 8.61 |
| Cc1c(Cl)cccc1Nc1nc(N)nc(CN2CCc3ccccc3C2)n1 | -33 |
| CSc1nc2sccc2c(=O)[nH]1 | 32.8 |
| Cc1ccccc1N1CCN(Cc2c[nH]c3ccccc23)CC1 | -62.1 |
| COc1ccc(-c2csc(NC(=O)C3CC(=O)N(Cc4ccco4)C3)n2)cc1 (stereo not shown) | -70.4 |
| COC(=O)c1ccc(NC(=O)C2CCCN(S(=O)(=O)c3cnc[nH]3)C2)cc1 (stereo not shown) | 3.35 |
| CNC(=O)c1cc(OCC(F)(F)F)ccc1OCC(F)(F)F | -4.26 |
| COc1ccc(CNC(=O)CN(Cc2cccs2)C(=O)CCC(=O)Nc2ccccn2)cc1 | -41.1 |
| COc1ccc(Cn2cc([N+](=O)[O-])nc2C)cc1[N+](=O)[O-] | -2.26 |
| COc1cc(-c2cc(C(=O)Nc3ccc(S(=O)(=O)Nc4ncccn4)cc3)c3ccccc3n2)cc(OC)c1OC | -7.01 |
| C/C(=N/NC(=O)CN1CCN(Cc2ccccc2Cl)CC1)c1cccnc1 | -10.4 |
| COc1ccccc1OC(C)C(=O)N1CC(=O)Nc2ccccc21 (stereo not shown) | 15.8 |
| Cc1nnc2ccc(N3CCN(C(=O)c4ccccc4)CC3)nn12 | -0.844 |
| COc1ccccc1N1CCN(CCCn2c(=S)[nH]c3ccccc3c2=O)CC1 | -61.6 |

| Compound | hERG current change (%, negative = inhibition) at 10uM [%] |
| --- | --- |
| Cc1cc(C)cc(C(=O)NCC(=O)OCC(=O)c2c(N)n(C)c(=O)n(C)c2=O)c1 | 17.4 |
| CSc1cccc(N2CC(C(=O)N(Cc3nnc(-c4ccccc4Cl)o3)C3CC3)CC2=O)c1 (stereo not shown) | -55.5 |
| COc1cc(/C=N\NC(=O)c2ccc(C)nc2)ccc1OC(=O)c1cccc(F)c1 | -8.51 |
| O=C(CSc1ccc2nnc(-c3ccccn3)n2n1)N1CCN(c2ccccc2)CC1 | -86.7 |
| CC1c2cccn2CCN1S(=O)(=O)c1ccccc1 (stereo not shown) | 5.9 |
| CCn1c(=O)c(C(=O)CN2CCN(Cc3ccc4c(c3)OCO4)CC2)c(N)n(Cc2ccccc2)c1=O | -72 |
| O=C(Cc1cccs1)N/N=C/C(Br)=C/c1ccccc1 | 10.1 |
| COC(=O)Cn1c(=O)cnc2ccccc21 | -2.96 |
| COc1ccc2[nH]cc(C(=O)CCl)c2c1 | 8.92 |
| CCn1cc(C(=O)NCCCOC)c(=O)c2cc(S(=O)(=O)N(C)C)ccc21 | 14.3 |
| CCc1ccc(NC(=O)CSc2nc(=O)n(CCCN(C)C)c3c2CCC3)cc1 | -42.3 |
| Cc1onc(-c2ccccc2)c1C(=O)OCC(=O)NC(=O)c1ccccc1 | -31.1 |
| CCN1C(=O)C(=O)N(Cc2ccc(OC)c(F)c2)C1=O | 15.1 |
| COc1cc(C(=O)OCC(=O)NCc2ccc(F)cc2)ccc1OCC(C)C | 21.1 |
| COc1ccc(NC(=O)c2ccc(COc3ccccc3Br)o2)c(OC)c1 | 10.5 |
| Cn1c(-c2ccc(Br)cc2)cnc1NCc1ccc(C#N)cc1.O=C(O)C(=O)O | -76.6 |
| Cc1c(CCOC(=O)CC23CC4CC(CC(C4)C2)C3)sc[n+]1CC(=O)c1ccccc1.[Br-] | -59.4 |
| CCN1CCN(C(=S)Nc2ccc([N+](=O)[O-])cc2)CC1 | -26.6 |
| COc1ccc(NC(=O)COC(=O)c2n[nH]c3ccccc23)c(OC)c1 | -4.2 |
| CC(=O)N/C(=C\c1ccccc1)C(=O)OCc1ccc(F)cc1 | -0.974 |
| CSc1nc(Cc2ccc(Cl)cc2)nc2ccccc12 | -16.7 |
| Cc1ccc(OCCCCNC2CCCC(C)C2C)c(C)c1.O=C(O)C(=O)O (stereo not shown) | -56.9 |

| Compound | hERG current change (%, negative = inhibition) at 10uM [%] |
| --- | --- |
| COc1ccc([C@H]2CC(=O)C=C(c3cccc(C(C)C)c3)C2)cc1 | -2.79 |
| CCN1CCCC1CNC(=O)c1cc2c(-c3ccc(Cl)cc3)nn(C)c2s1 (stereo not shown) | -62.4 |
| COc1ccc(F)cc1C(=O)C1CCCN(Cc2ccc3c(c2)OCCO3)C1 (stereo not shown) | -54.3 |
| COc1cccc(CSc2nnnn2-c2ccc(O)cc2)c1 | -18.5 |
| Cl.OC(COc1ccc(Cl)cc1)CN1C2=NCCCN2c2ccccc21 (stereo not shown) | -76.3 |
| O=S(=O)(Nc1nc2ccccc2nc1NCC1CCCO1)c1ccccc1 (stereo not shown) | 2.43 |
| Clc1nc(CN2CCCCC2)nc2sc3c(c12)CCCC3 | -23.1 |
| O=C1Cc2ccccc2C(=O)N1Cc1cccc(Cl)c1 | 11.5 |
| CCCCCCCCn1c(N2CCN(c3cccc(Cl)c3)CC2)nc2c1c(=O)[nH]c(=O)n2C | 5.65 |
| O=C(Cc1c(Cl)cccc1Cl)N1CCN(Cc2ccccc2)CC1 | -0.0324 |
| C=CCn1cccc(C(=O)Nc2ccc(C)c(Cl)c2)c1=O | 10 |
| O=C(CN1CCN(c2ccccc2)CC1)Nc1ccccc1Sc1ccccc1 | 9.55 |
| COc1ccc2cc3cc(C(=O)NCCN4CCN(c5ccccc5F)CC4)oc3nc2c1 | -15.8 |
| O=C(Nc1cccc(F)c1)C1CCCCC1 | -9.22 |
| Cc1sc2nc(-c3ccc(Br)cc3)oc(=O)c2c1C | 13.3 |
| COC(=O)c1ccc(/C=C(/NC(=O)c2ccccc2)C(=O)N2CCOCC2)cc1 | -9.15 |
| COc1ccc(C(=O)c2sc(Nc3ccccc3)nc2N)cc1 | 18.1 |
| Cc1c(O)ccc2cc(S(=O)(=O)c3ccccc3)c(=O)oc12 | 13.8 |
| COc1ccc(-n2ncc3c2CC(C)(C)CC3NC(=O)c2ccc(OC)o2)cc1 (stereo not shown) | -50.2 |
| Cc1ccc(S(=O)(=O)N(C)C)cc1NC(=O)COC(=O)CCC(=O)c1cccs1 | -21.8 |
| CCn1cc(C(=O)NCc2ccco2)c(=O)c2cc(S(=O)(=O)N3CCC(C)CC3)ccc21 | -36.5 |
| Cn1ncc2c(Nc3cccc(C(=O)O)c3)ncnc21 | 6.66 |

| Compound | hERG current change (%, negative = inhibition) at 10uM [%] |
| --- | --- |
| COc1ccc2c(-c3ccccc3)cc(SC(C)C(N)=O)nc2c1 (stereo not shown) | 19.3 |
| Cc1csc(C2=C(O)CN(CCc3ccccc3)C2=N)n1 | 1.95 |
| Cc1cc(C)cc(NC(=O)N2C3CCCC2CC(NC(=O)C2CC2)C3)c1 (stereo not shown) | 17 |
| O=c1nccc(Nc2ccccc2)[nH]1 | 16.4 |
| COc1ccc(C2C(C(=O)N3CCN(c4ccccn4)CC3)CCC(=O)N2c2cc(OC)c(OC)c(OC)c2)cc1 (stereo not shown) | 9.77 |
| CCOc1cc(S(=O)(=O)NC2CC(C)(C)NC(C)(C)C2)ccc1F | -9.91 |
| COc1ccc(OC)c(S(=O)(=O)N2CCC(c3nc4ccccc4[nH]3)CC2)c1 | -55.7 |
| COc1ccc(C2c3[nH]c4ccccc4c3C[C@H]3C(=O)N(c4ccccc4C(=O)NCCN4CCOCC4)C(=O)N23)cc1 (stereo partly shown) | -23.7 |
| COc1ccc(/C(O)=C2/C(=O)C(=O)N(CCN(C)C)C2c2ccc(C)cc2)cc1Cl (stereo not shown) | 5.16 |
| Cc1ccc(S(=O)(=O)N2CCCCC2)cc1NC(=O)Cn1ccsc1=N.Cl | -33.7 |
| CN(C)c1ccc(N=C/C=C2\N(C)c3ccccc3C2(C)C)cc1 | -82.8 |
| CCN(CC)CCNC(=O)Cn1nc(-c2ccccc2)c2ccccc2c1=O | -31 |
| CCN(CC)CCCNc1nc2cc(OC)c(OC)cc2c2nc(-c3cccnc3)nn12 | -2.29 |
| O=C(CN1CCN(C(=O)C2CCCO2)CC1)Nc1cc(C(F)(F)F)ccc1Cl (stereo not shown) | -45.8 |
| C[C@@H]1CN(C(=O)c2cc(COc3cccc(C(F)(F)F)c3)on2)C[C@H](C)O1 | 8.11 |
| O=Cc1sc(Nc2ccccc2)nc1Cl | -13.1 |
| Cc1ccc(N2C(=O)NC3(CCCCC3)C2=O)cc1 | 9.24 |
| COCCCNC(=O)CSc1nc2ccc(N3CCOCC3)cc2c(=O)n1CCc1ccccc1 | -59.8 |
| Cc1oc2cc3c(C(=O)N4CCCCC4)c(C)oc3cc2c1C(=O)N1CCCCC1 | 5.17 |
| O=C(NCCN1CCN(c2ccccc2)CC1)Nc1ccc(Cl)cc1 | -45.5 |
| Cc1ccc(Cl)cc1NC(=S)N(CCCN1CCOCC1)Cc1ccccn1 | -34.3 |
| NS(=O)(=O)c1cc2c(cc1Cl)NC(C(Cl)Cl)NS2(=O)=O (stereo not shown) | 20.2 |
